Assay: small molecules boosting NK-mediated OVCAR3 lysis – imaging, primary NK cells, calcein-AM imaging, primary screen (AID 1508625);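 further: compound given to NK cells 16 h before adding targets at 1.5 to 1 ratio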;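 on z-score: more negative robust z means stronger NK killing of tumor cells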
Details: OVCAR3 lysis by primary NK cells, at 5 µM; z-score: measured here: robust Z-score, single-point normalisation

S=C1CSc2ccccc2N1
corrected activity, negative = more killing: -1.4% | z-score: -0.377

Cc1cccc(C)c1OCCNC(=O)c1cc2ccccc2o1
corrected activity, negative = more killing: -1.04% | z-score: -0.579

COc1ccc(CN2c3cccc[n+]3CC2(O)c2ccc(Cl)cc2)cc1 (stereo not drawn)
corrected activity, negative = more killing: 0.199% | z-score: 0.0419

O=C1C(=O)N(CCO)C(c2ccc(Br)cc2)C1=C(O)c1ccccc1 (stereo not drawn)
corrected activity, negative = more killing: -2.24% | z-score: -0.856

O=C(Cn1cnc2ccccc2c1=O)NCCC(=O)N1CCOCC1
corrected activity, negative = more killing: -5.47% | z-score: -1.74

O=C(CCCn1c(=S)[nH]c2cc3c(cc2c1=O)OCO3)N1CCN(Cc2ccc3c(c2)OCO3)CC1
corrected activity, negative = more killing: -2.04% | z-score: -0.54

COC(=O)c1ccc(-n2nnnc2SCC(=O)Nc2ccc(F)cc2)cc1
corrected activity, negative = more killing: -6.69% | z-score: -2

O=C(Nc1nc(-c2ccc([N+](=O)[O-])cc2)cs1)c1ccccc1F
corrected activity, negative = more killing: -1.2% | z-score: -0.252

Cc1ccc(-c2nc3ccccc3c(C(=O)O)c2C)cc1
corrected activity, negative = more killing: -2.28% | z-score: -1.18

Cc1ccc(S(=O)(=O)n2cnc3ccccc32)cc1C
corrected activity, negative = more killing: -9% | z-score: -2.79

COc1ccc(-c2cc(C(=O)NN=Cc3ccncc3)[nH]n2)cc1
corrected activity, negative = more killing: 2.36% | z-score: 1.03

O=C(Nc1ccc(N2CCN(Cc3ccccc3Cl)CC2)cc1)c1ccco1
corrected activity, negative = more killing: 1.61% | z-score: 0.895

Cc1oc(-c2cccc(Br)c2)nc1CN1CCC(C(=O)NC(C)CCc2ccccc2)CC1 (stereo not drawn)
corrected activity, negative = more killing: -7.41% | z-score: -2

Cc1cc(=O)n2[nH]c(C)cc2n1
corrected activity, negative = more killing: -3.27% | z-score: -0.975

Oc1cccc(CN2CCN3CCCC3C2C2CCCCC2)c1 (stereo not drawn)
corrected activity, negative = more killing: -0.454% | z-score: -0.198

c1ccc(-c2nnc3n2C2(CCCCC2)Cc2ccccc2-3)cc1
corrected activity, negative = more killing: 0.806% | z-score: 0.417

CCC(SC1=NCCS1)C(=O)Nc1ccc(S(N)(=O)=O)cc1 (stereo not drawn)
corrected activity, negative = more killing: -2.81% | z-score: -1.06

COC(=O)c1ccc(C)c(NC(=O)c2ccc(C3SCC(=O)N3Cc3ccccc3)cc2)c1 (stereo not drawn)
corrected activity, negative = more killing: -5.82% | z-score: -2.22

COC(=O)c1ccc(CN2CCN3CCCC3C2C)cc1 (stereo not drawn)
corrected activity, negative = more killing: -3.15% | z-score: -1.38

O=C1C(=Cc2ccccc2)SC(=S)N1C1CCS(=O)(=O)C1 (stereo not drawn)
corrected activity, negative = more killing: -2.25% | z-score: -0.887

O=C1CC(c2ccc(Cl)cc2)CC2=C1C(c1cccc(F)c1)Nc1ccccc1N2 (stereo not drawn)
corrected activity, negative = more killing: -9.53% | z-score: -2.95

O=C(Cc1ccccc1)Nc1ccc2oc(-c3ccc(I)cc3)nc2c1
corrected activity, negative = more killing: -1.02% | z-score: -0.361

Cc1ccc2nc(NC(=O)COC(=O)CSc3nc(C)cc(C)n3)sc2c1
corrected activity, negative = more killing: -4.93% | z-score: -1.86

CCCC12CN3CC(C)(CN(C1)C(=O)c1ccccc1C3=O)C2=O
corrected activity, negative = more killing: -4.81% | z-score: -1.98

Reference: PubChem BioAssay AID1508625 (Wald Lab, School of Medicine, Case Western Reserve …, 2021)
